IMPase Li inh: qHTS Assay for Identifying the Cell-Membrane Permeable IMPase Inhibitors: Potentiation with Lithium; CHO-M1 cells, IP1 TR-FRET (IP-One), carbachol + lithium; Potency, µM (doses to about 59.4 µM), without a hit: at the top dose activity, negative = IMPase inhibition, usual class: inhibitors; hit rate 0.35% among 210,000; AID 1457, 2008;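 also: IP1 builds up when IMPase is blocked and the TR-FRET signal falls; potency is read from the fitted curve at half-maximal effect; plate controls were basal vehicle for no effect and high inhibitor control for full effect; nearly all actives have a fitted effect of over 50% in size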
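IP1 accumulation measured by competitive TR-FRET in lysed CHO-M1 cells after 30 min compound exposure at 37C, with a small lithium addition to potentiate weak responses. Hill-equation AC50 from ratio and donor-channel data.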
HPGD block: qHTS Assay for Inhibitors of HPGD (15-Hydroxyprostaglandin Dehydrogenase). 15-hydroxyprostaglandin dehydrogenase [NAD(+)] (Homo sapiens), P15428. purified HPGD, NADH fluorescence kinetic, PGE2 substrate. Potency, µM, for inactives: at the top dose activity change, negative = inhibition, most hits filed as inhibitors. hit rate 4.3% among 150,000; active = well fitted inhibition curve with a large enough effect, not every such curve was filed as active; inconclusive = small, poorly fitted or top-dose-only effect, or another doubt; inactive = no such curve, though single readings can be large or run the other way; also: potency is read from the fitted curve at half-maximal effect
Target sequence (P15428 whole entry, looked up): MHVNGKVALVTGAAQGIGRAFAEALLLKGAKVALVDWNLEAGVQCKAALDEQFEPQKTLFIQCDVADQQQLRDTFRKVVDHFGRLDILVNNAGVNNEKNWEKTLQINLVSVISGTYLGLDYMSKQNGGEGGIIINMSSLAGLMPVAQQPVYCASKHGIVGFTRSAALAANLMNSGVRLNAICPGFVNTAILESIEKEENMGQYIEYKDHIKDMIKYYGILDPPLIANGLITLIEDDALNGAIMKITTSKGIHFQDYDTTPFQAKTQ
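NADH formation kinetics: reaction with 30 uM PGE2 and 1 mM NAD+ (final), 20 nM enzyme, Tris-HCl pH 8 with Tween 20, after 15 min compound preincubation at room temperature. Fluorescence change, last versus first of five reads.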
ALOX12 inhib: qHTS Assay for Inhibitors of 12-hLO (12-human lipoxygenase). Polyunsaturated fatty acid lipoxygenase ALOX12 (Homo sapiens), P18054. purified 12-hLO, xylenol orange hydroperoxide absorbance. Potency, µM (series often up to 57.1 µM), for inactives: at the top dose activity change, negative = inhibition, actives largely listed as inhibitors. hit rate 0.12% among 150,000; also: potency is read from the fitted curve at half-maximal effect; nearly all actives have a fitted effect of over 55% in size
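Hydroperoxide formation by human 12-lipoxygenase from 40 uM arachidonic acid was followed colorimetrically via ferric-xylenol orange complex, using the 573/405 nm absorbance ratio. Enzyme concentration was 150 nM, with 30 min reaction at room temperature.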
IMPase cell inh: qHTS Assay for Identifying the Cell-Membrane Permeable IMPase Inhibitors. Inositol monophosphatase 1 (Rattus norvegicus), P97697. CHO-M1 cells, IP1 accumulation, HTRF TR-FRET ratio. inhibition (IP1 accumulation), % at 46.1 µM. 120,000 tested, under 10 active. AID 901, 2007; active = well fitted curve in the direction sought with a large enough effect in the signal ratio, not every such curve was filed as active; inconclusive = small, poorly fitted or top-dose-only effect, or a change in a side signal; inactive = no such curve, though single readings can be large or run the other way; the % refers to the signal ratio;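 also: cells stimulated with carbachol in lithium chloride buffer; plate controls were DMSO basal wells for no effect and reference inhibitor wells for full effect; higher means more IMPase inhibition seen as more IP1 and lower FRET ratio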
Target sequence (P97697 whole entry, looked up): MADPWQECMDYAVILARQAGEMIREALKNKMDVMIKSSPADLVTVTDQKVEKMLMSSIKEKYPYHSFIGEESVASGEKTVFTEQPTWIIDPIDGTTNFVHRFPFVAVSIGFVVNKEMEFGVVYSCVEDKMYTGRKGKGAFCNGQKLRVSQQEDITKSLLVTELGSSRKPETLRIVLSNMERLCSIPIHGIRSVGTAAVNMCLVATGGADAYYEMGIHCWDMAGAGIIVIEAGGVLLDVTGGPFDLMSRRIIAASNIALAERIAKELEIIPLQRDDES
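CHO-M1, 2000 cells/well, cultured 16–30 h; cpd up to 46 uM; carbachol (50 uM solution, stimulation buffer w/ 50 mM LiCl, pH 7.4), 30 min 37C; IP-One TR-FRET, 10 min RT; Ex 320/Em 665, 620; Hill-fit AC50.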
ALOX15B inhib: qHTS Assay for Inhibitors of 15-hLO-2 (15-human lipoxygenase 2) | Polyunsaturated fatty acid lipoxygenase ALOX15B (Homo sapiens), O15296 | purified 15hLO-2, xylenol orange hydroperoxide absorbance | Potency, µM (series often up to 57.1 µM), for inactives: at the top dose activity change, negative = inhibition, usual class: inhibitors | hit rate 0.56% among 110,000 | AID 881, 2007; also: potency is read from the fitted curve at half-maximal effect; nearly all actives have a fitted effect of over 60% in size
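Purified human 15hLO-2 (50 nM) preincubated 15 min with compound, then 45 uM arachidonic acid for 90 min at RT in 25 mM Hepes pH 7.5, 0.01% Triton X-100. Hydroperoxide detected by Fe-xylenol orange; 573/405 nm absorbance ratio.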
PNC inhibitor: High Content Assay for Compounds that inhibit the Assembly of the Perinucleolar Compartment; activity change (PNC), negative = inhibition, % at 10 µM; AID 2417, 2010; PC3M PTB-GFP, PNC prevalence imaging, 16 h; hits give low values; hit rate 3.1% among 140,000;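 active = readout at or below -70, meaning at least 70% loss of cells showing the perinucleolar compartment, a nuclear body marking cancer cells; inconclusive = readout between -30 and a set limit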;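 also: plate controls were DMSO wells for no effect and camptothecin positive control wells for full effect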
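Read-out is percentage of cells bearing a perinucleolar compartment, from automated 20x imaging of fixed, Hoechst-stained PC3M PTB-GFP cells. Cells were seeded 4 h, then exposed 16 h to compound (23 nl of library stock) in duplicate plates.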
Active calls of the source: *; ? = inconclusive; nt = no result shown; [ ] = dose if it differs, or a comment. An excerpt weighted towards active compounds, which were near 5.3% of everything screened. Unless noted, calls follow the shape of the dose curve; as a rule, active = well fitted curve in the direction sought with a large enough effect; inconclusive = small, poorly fitted or top-dose-only effect, or another doubt; inactive = no such curve, though single readings can be large; an effect the other way counts as inactive or inconclusive. Unless noted, % is scaled to controls: 0 for no effect and ±100 for the full control effect.

SMILES	IMPase Li inh	HPGD block	ALOX12 inhib	IMPase cell inh	ALOX15B inhib	PNC inhibitor
CC(C)CC(C(=O)Nn1cnnc1)N1C(=O)c2ccccc2C1=O (configuration not stated)	-13%[38.3 µM]	-22%	-12%	-1	-2%	-100*
O=S(=O)(Nc1ccc(N2CCCCC2)cc1)c1cccs1	7%[38.3 µM]	25µM*	-1%	?	-12%	41
O=C(C1CC1)N1N=C(c2ccncc2)CC1(O)C(F)(F)F (configuration not stated)	3%	nt	nt	nt	nt	nt
CC(C)COc1cccc(C(=O)NC(=S)NCc2cccnc2)c1	nt	nt	-26%	-6	nt	-1
CCC1(C(=O)O)NC(c2cc(OC)ccc2O)C2C(=O)N(Cc3ccccc3)C(=O)C21 (configuration not stated)	-11%[38.3 µM]	-1%	1%	-1	8%	34
NC(=O)c1sc2nc(N3CCOCC3)c3c(c2c1N)CCCC3	-21%[38.3 µM]	?	-9%	?	-3%	-4
COc1ccccc1NS(=O)(=O)c1cc(NC(=O)Nc2ccccc2)ccc1N1CCCCC1	-6%	25µM*	1%	nt	nt	18
COc1cc2c(cc1OC)C1=C(C#N)CC/C(=N\S(=O)(=O)c3ccccc3)N1CC2	26%[38.3 µM]	?	1%	4	-9%	25
CC(C)COP(=O)(c1ccc(N(C)C)cc1)C(O)c1ccncc1 (configuration not stated)	7%[38.3 µM]	28µM*	0%	-5	11%	38
O=C(CSc1ccccc1)Nc1nnc(COc2ccc(Cl)cc2)s1	1%	3.5µM*	-1%	nt	nt	24
CCOCC(=O)Nc1nc2ccc(OCC)cc2s1	28%[38.3 µM]	-5%	-5%	2	-4%	?
COC(=O)CNC(=O)C1(C)C=CC2(CCCCC2)N1C(C)=O (configuration not stated)	-8%	-8%	1%	nt	4%	nt
OC1CN=C2C=CC=CN2C1 (configuration not stated)	2%[38.3 µM]	?	2%	5	2%	?
CCc1c(C)n([O-])c2c([n+]1=O)CCC2	7%[38.3 µM]	0%	-1%	1	2%[2.29 µM]	-81*
CCOC(=O)c1c(-c2ccccc2)csc1NC(=O)CSc1nnnn1C	6%[38.3 µM]	32µM*	-6%	-2	-2%	-20
COc1ccc(C)cc1S(=O)(=O)N1c2ccccc2CC1C (configuration not stated)	33%[38.3 µM]	-6%	0%	4	-9%	49
Cc1ccc(Nc2nc(CSc3nnc(-c4ccccc4C)n3C)cs2)cc1	nt	nt	-3%	0	nt	-107*
Cc1ccc(NC(=O)/C(C#N)=C/c2cc(C)n(-c3ccc(Br)cc3)c2C)cc1C	nt	nt	nt	-10	nt	nt
O=C(COC(=O)c1ccc(O)cc1)Nc1ccc(Cl)cc1	28%	nt	nt	nt	nt	nt
S=c1[nH]ccn1-c1cccc(Cl)c1	-3%	-26%	-5%	nt	nt	-9
O=C(CSCc1ccc(Br)cc1)Nc1ccc(S(=O)(=O)N2CCOCC2)cc1	-1%[38.3 µM]	-3%	-5%	9	-6%	39
CCOc1ccc(S(=O)(=O)N2CCN(C(=S)NCc3ccco3)CC2)cc1	3%	-7%	-1%	nt	nt	-87*
Cc1cc(Cl)ccc1OCCCC(=O)NCC1CCCO1 (configuration not stated)	1%[38.3 µM]	11µM*	-1%	-6	-4%	?
CCOC(=O)Cn1c(N2CCCCCC2)nc2c1c(=O)[nH]c(=O)n2C	7%[38.3 µM]	-14%	4%	1	-2%	-19
Cc1ccc(/C=N/n2c(C3CCCCC3)n[nH]c2=S)s1	3%	11µM*	1%	nt	nt	7
SMILES	IMPase Li inh	HPGD block	ALOX12 inhib	IMPase cell inh	ALOX15B inhib	PNC inhibitor
CCOC(=O)c1[nH]c(C)c(C(=O)N2CCN(c3ccc(F)cc3)CC2)c1C	19%[38.3 µM]	-1%	0%	-11	-10%	-28
CCn1c(N)c(C(=O)N2CCOCC2)sc1=S	nt	nt	-13%	2	-2%	10
Cc1n[nH]c(C)c1SCC(=O)Nc1ccc(F)cc1	-1%	-11%	2%	-2	nt	-100*
CC(=Nc1ccc2c(c1)nc(CO)n2C)C1=C(O)CC(C)(C)CC1=O	14%[38.3 µM]	3.5µM*	-2%	-8	10%	41
CCOC(=O)c1nnn(-c2nonc2N)c1CN1CCCCCC1	12%[38.3 µM]	-6%	-2%	-3	-4%	2
O=C(Nc1ccccn1)C(NS(=O)(=O)c1cccc2nsnc12)c1ccccc1 (configuration not stated)	4%[38.3 µM]	32µM*	-5%	3	nt	70
O=c1cc(-c2ccc(O)cc2)oc2cccc(O)c12	23%	?	-29%	3	-12%	nt
CC(C)OC(=O)c1sc2nc(-c3ccccc3)ccc2c1N	-27%[38.3 µM]	?	-11%	?	-7%	-100*
CCN(C(=O)/C=C/c1ccc2c(c1)OCO2)c1ccccc1	2%	28µM*	-5%	nt	nt	-84*
NCCc1ccn[nH]1	7%	1%	-1%[25.6 µM]	0[20.6 µM]	5%[25.6 µM]	nt
S=C1NC2=C(CCC/C2=C\c2ccccc2)C(c2ccccc2)N1 (configuration not stated)	2%	22µM*	-24%	nt	nt	-2
CCOC(=O)c1cc(CC)sc1NC(=O)c1ccc(N2CCOCC2)c([N+](=O)[O-])c1	-12%[38.3 µM]	-11%	-6%	?	7%	-25
O=C(COc1ccccc1)Nc1ccc(-c2nnc(-c3ccco3)o2)cc1	13µM*	?	-2%	3	-4%	-13
O=C(c1ccc(F)cc1)C1CCN(CCn2c(=O)[nH]c3ccccc3c2=O)CC1	11%	7.9µM*	-6%[0.00818 µM]	nt	40%[0.0915 µM]	nt
N#Cc1cccc(NC(=O)CN2NS(=O)(=O)c3ccccc3C2=O)c1	7%[38.3 µM]	16µM*	-4%	-5	4%	45

Assay outcomes (PubChem BioAssay)
